From PubChem BioAssay
The list is not random: actives were taken first. Their share in the collection is about 4.6%.
TRHR PAM: allosterically enhances the human TRH receptor; enhancement, % at 2 µM; P34981; TRHR cells, fluo-8 calcium fluorescence, EC20 TRH enhancement; AID 493056; hit rate 0.66% among 360,000; in the data active = enhancement above about 30%; note: 0% is about no effect
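Enhancer read-out: after compound pinning and an initial kinetic agonist-mode read, an EC20 of TRH (10 nM final) was injected and fluo-8 calcium signal (Ex 480/Em 530) followed at 1 s/cycle for 100 cycles in TRHR-expressing cells.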
D1 antag: blocks dopamine activation of the human D1 receptor | HEK293 TREx D1 cells, calcium flux, dopamine EC80; hits give low values | P21728 | activity change, negative = inhibition, % at 10 µM | hit rate 3.2% among 360,000 | AID 504652; in the data active = activity change below about -30%; note: % is set by controls: 0 for no effect and ±100 for the full control effect
Target sequence (P21728 whole entry, looked up): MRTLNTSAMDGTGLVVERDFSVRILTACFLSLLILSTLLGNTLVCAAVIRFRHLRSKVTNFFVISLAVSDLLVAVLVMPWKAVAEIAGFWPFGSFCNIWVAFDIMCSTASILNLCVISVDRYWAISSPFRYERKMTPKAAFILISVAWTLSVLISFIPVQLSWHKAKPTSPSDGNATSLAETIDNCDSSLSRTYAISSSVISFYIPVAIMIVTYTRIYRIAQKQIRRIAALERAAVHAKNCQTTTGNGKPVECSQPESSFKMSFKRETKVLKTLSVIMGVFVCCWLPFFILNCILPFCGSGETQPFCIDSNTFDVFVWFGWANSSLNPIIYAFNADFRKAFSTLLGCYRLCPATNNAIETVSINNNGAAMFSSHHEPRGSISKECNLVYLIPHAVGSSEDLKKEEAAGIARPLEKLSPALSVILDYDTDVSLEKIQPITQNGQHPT
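Compound effects on dopamine-evoked calcium signalling were measured in tetracycline-induced HEK293 Trex D1 cells. Dopamine at EC80 followed a 180 s compound pre-read, and fluorescence was tracked kinetically for 180 s more.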
D1 potentiator: human D1 dopamine receptor positive modulation; P21728; HEK293 TREx D1 cells, calcium flux, dopamine EC20 potentiation; potentiation, % at 10 µM; hit rate 0.036% among 360,000; AID 504651; in the data active = potentiation above about 30%; note: 0% is about no effect
D1 agonist: human D1 receptor agonism. P21728. HEK293 T-REx D1 cells, calcium flux, agonist mode. activation, % at 2 µM. hit rate 1% among 360,000. AID 504660; note: 0% is about no effect
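Tetracycline-induced HEK293 TREx D1 cells, force-coupled to calcium signalling, were dye-loaded with a no-wash calcium kit. Compound was pin-added after a 10 s baseline. Fluorescence was read kinetically at 1 cycle/s for 180 s, with calcium rises flagged as agonism.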
TRHR ag: TRH receptor (human) agonism | P34981 | TRHR cells, calcium flux fluo-8, FDSS agonist mode | activation, % at 2 µM | hit rate 0.18% among 360,000; note: 0% is about no effect
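Fluo-8-loaded TRHR cells; 10 s baseline, compound added, kinetic Ca2+ fluorescence read 1/s, agonist mode.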
Active calls of the source: *; · = no result shown; ! = not confirmed by another sample. Cut-off read from the data, not from the text of the source, unless noted: active = activation above about 30%; inactive = the rest.

SMILES	TRHR PAM	D1 antag	D1 potentiator	D1 agonist	TRHR ag
C=C[C@@H]1c2cc(C)ccc2N(S(=O)(=O)c2ccc(C)cc2)[C@H](c2ccccc2C(F)(F)F)C1(C#N)C#N	-6.2	-35.2*	-2.9	1.3	0.7
O=C(CN(Cc1ccccc1)S(=O)(=O)c1cccc(C(F)(F)F)c1)NC1CCCCC1	-8.6	-31.2*	0.8	5.1	0.8
CN(C(=O)C1=CC(c2ccc3c(c2)OCO3)=NS(=O)(=O)N1C)c1ccccc1	4.5	-19.2	-2.4	3.7	0.2
CCc1ccc(NC(=O)Cn2c(=O)n(CCC(=O)N3CCc4ccccc4C3)c(=O)c3ccccc32)cc1	4.6	-31.1*	-1.2	-0.8	1.0
CCS(=O)(=O)N1CCN(c2ccc([N+](=O)[O-])c(NC(C)c3ccccc3)c2)CC1 (configuration not stated)	1.4	1.6	-0.6	-1.8	-0.3
Cc1ccc2c(c1)C(=O)CC(O)(C(F)(F)F)O2 (configuration not stated)	-1.0	-6.0	-4.7	0.5	0.2
COc1ccc(C(=S)NCS(=O)(=O)c2ccc(C)cc2)cc1	12.4	-35.3*	-4.5	5.6	-0.1
Nc1[nH]n2c(=O)cc(-c3ccccc3)nc2c1N=Nc1ccccc1	-4.3	-37.9*	-14.9	2.1	1.2
Cc1cccc(NC(=O)CSc2nnc3[nH]c(=O)cc(-c4ccccc4)n23)c1C	13.4	·	1.5	-1.8	-0.1
CCCCN1CC(O)=C(c2nc(-c3ccc(Cl)cc3)cs2)C1=N	2.0	21.3	-1.9	3.5	0.4
Cc1ccc(C(=O)N/N=C/c2cccc(OC(=O)/C=C/c3ccco3)c2)cn1	-6.8	-16.6	-6.3	0.3	-0.1
O=C(COc1ccccc1C(=O)NCc1ccccc1)Nc1ccccc1	-1.8	-35.3*	-2.6	4.2	0.1
COC(=O)CCn1cnc2onc(-c3cc(F)cc(F)c3)c2c1=O	-4.0	-2.9	-2.6	1.3	1.9
CCOc1ccc(NC(=O)C(C)Sc2nnnn2C)cc1 (configuration not stated)	-0.2	-31.7*	-7.7	-0.1	-0.2
Cc1cc(NC(=O)Nc2ccc(C)c(C)c2)no1	1.9	-4.7	-6.0	3.8	0.1
CCOc1ccc(NC(=O)CSc2nc3ccccc3nc2N2CCOCC2)cc1	34.2*!	9.7	2.6	2.6	-0.5
Cc1cc(/C=C2\C(=N)N3C(SCc4ccccc4)=NSC3=NC2=O)c(C)n1Cc1ccccc1	-2.5	2.4	0.6	2.2	1.3
CC(=O)c1cccc(NS(=O)(=O)c2cccc(S(=O)(=O)c3ccc(Br)cc3)c2)c1	1.2	-41.1*	-1.1	27.4	0.3
CC(=O)OCC(=O)c1c[nH]c2ccccc12	-9.2	11.5	-5.8	0.3	0.5
COCCCNC(=O)CCCn1c(SCC(=O)c2ccc(F)cc2)nc2c(sc3ccccc32)c1=O	-8.1	-5.0	-1.3	1.8	-0.3
COc1ccc(N2CCN(c3ccc(N4C(=O)COCC4=O)cc3[N+](=O)[O-])CC2)cc1	-2.2	-31.4*	-9.7	8.9	0.4
O=C(NCc1ccc(F)cc1)C(=O)NCC(c1cccs1)S(=O)(=O)c1cccs1 (configuration not stated)	5.0	·	-2.2	17.2	0.0
O=C(NCCCN1CCN(c2ccccc2F)CC1)c1ccc2nc(N3CCCCC3)sc2c1	-0.9	-19.5	-3.5	8.3	-0.7
Cc1ccnc(OC(C(=O)O)C(OCc2ccccc2)(c2ccccc2)c2ccc(C(F)(F)F)cc2)n1 (configuration not stated)	-0.2	-2.4	-6.0	0.2	0.4
O=C(NCCS(=O)(=O)N1CCN(c2ccccc2F)CC1)C1CC(=O)N(c2ccccc2)C1 (configuration not stated)	5.4	3.9	-2.1	114.8*!	-0.2
SMILES	TRHR PAM	D1 antag	D1 potentiator	D1 agonist	TRHR ag
O=C(NCCCN1CCCC1=O)c1cccc(NS(=O)(=O)c2ccccc2)c1	3.4	6.9	2.6	3.5	0.1
Cn1nc(C(=O)NCc2ccccc2Cl)c2c1-c1ccccc1S(=O)(=O)C2	-2.0	-30.6*!	1.4	2.8	-0.7
Cc1cccn2c(=O)cc(COc3ccc(NC(=O)c4cccc(F)c4)cc3)nc12	-2.6	-3.9	-3.2	3.9	0.3
COc1ccc(Cn2c(C3CCCCC3)nc3c(c(=O)c4ccccc4n3C)c2=O)cc1	-1.9	19.2	15.2	42.0*	1.9
Cc1c(C(=O)Nc2ccc(F)cc2F)oc2ccc3c(c12)C(=O)CC(C)(C)O3	-3.3	4.5	-4.7	3.2	-0.2
Cc1cc(-c2ccc(C)c(S(=O)(=O)NCCCN3CCN(c4ccccc4F)CC3)c2)on1	-4.2	-67.4*	-22.3	10.0	-0.1
Cc1ccc(Cn2c(=N)n(CC(O)COc3ccccc3)c3ccccc32)cc1 (configuration not stated)	5.5	-16.7	-7.8	41.9*	1.3
O=c1c(N2CCN(c3cccc(C(F)(F)F)c3)CC2)csc2ccccc12	15.4	8.8	-4.4	5.4	0.1
Cc1nn(-c2cccc(Cl)c2)c2c1C(c1cccnc1)C(C#N)=C(N)O2 (configuration not stated)	-0.4	-36.4*	-1.1	7.0	0.1
COc1ccc(S(=O)(=O)N2CCNCC2)cc1OC	-3.3	-9.3	5.0	2.5	-0.3
CC(=O)Nc1ccc(S(=O)(=O)NCCS(=O)(=O)N2CCN(c3ccccc3F)CC2)cc1	-6.9	16.8	1.4	8.7	0.2
Cn1c(=O)c2c(nc(NCCO)n2CCc2ccccc2)n(C)c1=O	-2.3	-79.5*	-6.1	2.1	0.4
CN(c1ccccc1)c1ccc(/C=C/[N+](=O)[O-])cc1	3.1	-52.3*	-13.6	139.7*	-1.6
COc1c(O)ccc(/C=C(\C#N)c2nc3ccccc3[nH]2)c1[N+](=O)[O-]	-1.5	12.6	-4.3	2.1	2.2
COc1ccc(Cc2nnc(NC(=O)CSc3ccccc3)s2)cc1OC	-2.4	55.5	0.2	10.2	-0.1
O=C(Nc1cc(-c2nc3ccccc3o2)ccc1Cl)c1ccc(Br)o1	-4.8	4.4	2.5	0.7	-0.4
COc1ccc(S(=O)(=O)Nc2cccc(C(C)=O)c2)cc1Br	-1.7	-2.0	4.5	5.9	-0.1
CCS(=O)(=O)N1CCC(C(=O)NCc2ccccc2OC)CC1	-1.3	-43.4*	-1.8	-0.6	1.2
Cc1onc(-c2ccccc2Cl)c1C(=O)NNC(=O)c1ccc(F)cc1	-0.4	-16.1	3.0	-0.2	-0.3
O=C(Nc1nc2n(n1)C(c1ccccc1)C=C(c1ccccc1)N2)c1ccc(Cl)c([N+](=O)[O-])c1 (configuration not stated)	-1.2	-6.9	-0.5	-1.0	-0.2
Cc1ccc(NC(=O)c2cc(-c3cccs3)nc3ccccc23)nc1	-1.8	-48.2*	-10.9	1.1	-0.5
COc1ccc(CNC(=O)CN2N=C(c3ccccc3)CCC2=O)c(OC)c1	-9.5	-10.5	-0.5	-2.6	-0.5
